High-throughput results: PubChem, Broad Institute
Shown are actives, neighbours in structure and some others; about 2.8% of the full set was active somewhere.
Shn3 3UTR inh: inhibitors of Schnurri-3 3'UTR reporter in osteoblasts | 0.52% of 360,000 active | Clone20 osteoblast Shn3 3'UTR firefly luciferase, 24 h | inhibition, % at 12.5 µM | AID 588674;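 active means mean inhibition of at least 75% with every replicate also reaching 75%; inconclusive means mean inhibition at least 75% but some replicate below; inactive means mean inhibition below 75%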;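 further: 0% = median of neutral control wells and 100% = pilot-screen positive control compound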
HIV Env fusion: inhibitors of HIV Env-mediated cell fusion; inhibition, % at 12.3 µM; 1.1% of 360,000 active; HeLa-JRFL Env/CEM21 cell fusion, luciferase;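 active means mean replicate inhibition score of at least 50 and every replicate individually at or above 50; inconclusive means only one of the two criteria met; inactive means mean below 50 and not all replicates reaching 50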;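 further: 0% = plate neutral controls and 100% = maraviroc near 300 nM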
LMP1 NFkB inh: reduces LMP1-driven NF-kappaB luciferase signal. LMP1-induced NF-kappaB luciferase reporter cells, luminescence. inhibition, % at 12.5 µM. 0.69% of 350,000 active. AID 504558; in the data active means inhibition above about 41%; inconclusive means no clear call, values can overlap the other calls;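 further: 0% = neutral control wells and 100% = reference inhibitor control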
N-glyco inh: N-linked glycosylation inhibition; D54 ERlucT glycosylation luciferase reporter, 24 h; percent of 100 nM tunicamycin response; reporter increase, % at 12.5 µM; 0.23% of 360,000 active;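 active means mean luciferase reporter signal, scaled so untreated is 0 and the glycosylation-blocking control 100, at or above a set limit in every replicate; inconclusive means mean reaches the limit but not every replicate does; inactive means mean below the limit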;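 further: luciferase carries N-glycosylation sites so blocking glycosylation raises the light; 0% = median of neutral control wells and 100% = median of 100 nM tunicamycin wells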
NSD2 HMT inh: inhibitors of human histone methyltransferase NSD2; AID 743445; inhibition, % at 12.5 µM; NSD2 peptide methylation, AlphaScreen, 120 min; 0.54% of 310,000 active; O96028; in the data active means inhibition above about 50%
Target sequence (O96028 whole entry, looked up): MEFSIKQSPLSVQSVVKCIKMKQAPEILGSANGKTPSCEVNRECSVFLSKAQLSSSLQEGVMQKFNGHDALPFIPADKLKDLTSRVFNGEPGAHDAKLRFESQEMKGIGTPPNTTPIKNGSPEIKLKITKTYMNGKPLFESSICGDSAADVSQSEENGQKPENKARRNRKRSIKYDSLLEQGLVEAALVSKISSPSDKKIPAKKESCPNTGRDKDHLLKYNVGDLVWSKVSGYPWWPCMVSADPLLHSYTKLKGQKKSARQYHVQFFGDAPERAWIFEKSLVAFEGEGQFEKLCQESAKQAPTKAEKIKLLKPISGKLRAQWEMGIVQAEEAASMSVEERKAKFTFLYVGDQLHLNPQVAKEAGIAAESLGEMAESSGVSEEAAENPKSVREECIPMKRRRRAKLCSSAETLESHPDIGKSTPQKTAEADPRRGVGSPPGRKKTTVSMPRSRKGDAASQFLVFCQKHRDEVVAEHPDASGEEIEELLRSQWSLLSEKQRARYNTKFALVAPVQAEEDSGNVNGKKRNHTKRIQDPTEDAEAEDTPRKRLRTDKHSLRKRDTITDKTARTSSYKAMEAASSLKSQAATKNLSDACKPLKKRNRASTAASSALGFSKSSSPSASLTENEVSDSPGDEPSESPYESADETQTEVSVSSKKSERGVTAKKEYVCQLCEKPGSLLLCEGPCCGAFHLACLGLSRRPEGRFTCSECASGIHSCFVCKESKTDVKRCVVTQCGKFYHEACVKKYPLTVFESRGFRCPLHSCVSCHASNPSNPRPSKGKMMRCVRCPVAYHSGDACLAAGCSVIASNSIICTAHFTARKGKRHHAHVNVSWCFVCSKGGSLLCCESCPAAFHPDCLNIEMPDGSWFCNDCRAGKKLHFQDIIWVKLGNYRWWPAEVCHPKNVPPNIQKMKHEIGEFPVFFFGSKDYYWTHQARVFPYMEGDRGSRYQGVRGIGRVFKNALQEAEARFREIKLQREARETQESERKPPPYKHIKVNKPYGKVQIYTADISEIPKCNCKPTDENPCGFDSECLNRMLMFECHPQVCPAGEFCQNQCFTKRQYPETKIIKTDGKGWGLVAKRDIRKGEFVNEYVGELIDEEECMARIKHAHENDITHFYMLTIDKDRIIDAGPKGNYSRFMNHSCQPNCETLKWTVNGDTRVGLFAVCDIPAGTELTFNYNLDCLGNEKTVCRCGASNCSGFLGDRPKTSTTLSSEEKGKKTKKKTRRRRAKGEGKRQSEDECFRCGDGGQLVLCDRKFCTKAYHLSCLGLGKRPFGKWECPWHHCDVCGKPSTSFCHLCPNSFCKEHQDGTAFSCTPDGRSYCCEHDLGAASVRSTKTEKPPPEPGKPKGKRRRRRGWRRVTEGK
PAX8 reporter: lowers PAX8-driven luciferase in RMG-I cells; RMG-I TPO-luciferase reporter, SteadyGlo, 24 h; inhibition, % at 12.6 µM; 1.2% of 360,000 active; AID 652154;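 active means mean replicate inhibition at least 60% with every replicate also reaching 60%; inconclusive means only one of the two criteria is met; inactive means mean below 60% and not all replicates reaching 60%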;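 further: luciferase light reporting Pax8 driven TPO promoter activity; plate controls were median of neutral control wells for no effect and mitoxantrone controls for full effect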
The depositor's hits bear a star; i = inactive; ? = inconclusive; . = not tested or not shown; [ ] = another dose, or the depositor's remark.

SMILES	Shn3 3UTR inh	HIV Env fusion	LMP1 NFkB inh	N-glyco inh	NSD2 HMT inh	PAX8 reporter
FC(F)(F)c1cc(C(F)(F)F)c2ccc(N3CCN(c4ccc(Cl)cc4)CC3)nc2n1	-1.0	-36.6	7.0	-5.0	-2.2	10.5
Cc1nn(-c2ccccc2)c(Cl)c1C1C(C#N)=C(N)Oc2n[nH]c(C)c21 (stereo not given)	-42.0	.	52.6*	7.9	5.1	.
O=C(C[C@@H]1CC[C@H]2[C@@H](COC[C@H](O)CN2C(=O)Nc2ccc(Cl)cc2)O1)NCC1CCCCC1	.	-14.8[16.7 µM]	.	.	.	-2.5
COCCCN(Cc1cc(OC)c(OC)c(OC)c1)C(=S)Nc1cccc(Cl)c1	81.8*	-4.8	5.3	-4.3	-10.0	24.7
CCNC(=O)CC1C(=O)N(CC)C(=S)N1NC(=O)c1ccc(Cl)cc1 (stereo not given)	16.0	13.1	-17.6	1.4	-1.0	.
CCCNC(=O)Nc1ccc2c(c1)C(=O)N(C)C[C@H](OC)[C@H](C)CN(C(=O)c1ccccc1F)[C@H](C)CO2	.	0.8[16.7 µM]	.	.	.	.
C[C@@H]1CN([C@@H](C)CO)C(=O)Cc2cc(NS(=O)(=O)c3cccs3)ccc2O[C@@H]1CN(C)Cc1ccc(Cl)c(Cl)c1	.	10.2[16.7 µM]	.	.	.	.
O=C(Nc1ccccc1)c1ccc(CN2CCc3ccccc3C2)cc1	-18.3	61.0*	4.1	-3.2	-2.9	-2.2
Cc1cc(N=Cc2c(O)ccc3ccccc23)no1	14.6	-64.0	-18.3	5.0	.	.
COc1ccc(/C=C/C(=O)NC(=S)NNC(=O)c2cnccn2)cc1	93.7*	-12.3	29.8	-8.6	4.5	25.1
CO[C@@H]1CN(C)C(=O)c2ccc(NC(=O)Nc3cccc(F)c3)cc2OC[C@@H](C)N(C(=O)Nc2cccc(F)c2)C[C@H]1C	.	74.0*[16.7 µM]	.	.	.	.
C[C@@H]1CN([C@H](C)CO)S(=O)(=O)c2ccc(C#CC3(O)CCCC3)cc2O[C@H]1CN(C)C(=O)c1cccnc1	.	.	.	.	.	-3.0
Cc1ccccc1NC(=O)c1ccc(Cl)c(NC(=O)c2ccco2)c1	.	.	.	.	1.1	.
C[C@@H]1CN([C@H](C)CO)C(=O)c2cc(NC(=O)Nc3cccc4ccccc34)ccc2O[C@@H]1CN(C)Cc1ccncc1	.	-4.1[16.7 µM]	.	.	.	-1.3
O=C(NC1CCCCCC1)c1cc2ccccc2oc1=O	-8.0	-94.6	-28.0	-11.9	-3.6	-187.4
CC(C)(C)c1ccc(Cn2nnc3c(=O)[nH]c(C4CCN(C(=O)Cc5cccs5)CC4)nc32)cc1	-6.8	72.3*	-6.2	8.9	0.2	.
COc1ccc(/C=C/C(=O)c2cc(F)ccc2OC(=O)c2ccccc2)cc1OC	0.9	i	22.1	6.1	1.2	76.7*
C=CC[n+]1c(/C=C2\C=Cc3cc(C)ccc3N2CC)ccc2ccccc21	93.5*	22.6	45.4*	23.7	46.4	87.8*
CC(C)NC(=O)C1(C)CCN1Cc1ccc(-c2ccccc2)cc1 (stereo not given)	12.6	56.6*	.	-1.6	2.1	18.9
Cc1ccc(S(=O)(=O)N(C)C[C@@H]2Oc3c(NC(=O)c4ccc(-c5nccs5)cc4)cccc3C(=O)N([C@@H](C)CO)C[C@@H]2C)cc1	.	-36.0[16.7 µM]	.	.	.	94.8*
O=C(C[C@@H]1CC[C@H]2[C@@H](COC[C@@H](O)CN2CC2CCOCC2)O1)N1CCOCC1	.	.	.	.	.	-17.7
O=C(CCN1CCN(c2ccccc2F)CC1)c1ccc(Br)cc1	-9.5	.	-5.5	0.1	.	.
COc1ccc2[nH]c3c(N4CCC(O)(c5cccc(C(F)(F)F)c5)CC4)ncnc3c2c1	24.4	100.1*	29.9	20.5	0.9	33.1
Cc1onc(-c2ccccc2Cl)c1C(=O)N1CCC(C(N)=O)CC1	-5.1	7.9	-6.8	-0.8	-0.3	-2.1
COc1ccccc1NC(=O)N1CCCCN2[C@H](CO)[C@H](c3ccc(-c4cccc(C)c4)cc3)[C@H]2C1	.	.	.	.	.	104.0*
SMILES	Shn3 3UTR inh	HIV Env fusion	LMP1 NFkB inh	N-glyco inh	NSD2 HMT inh	PAX8 reporter
C=CC(=O)Nc1cccc(N(C)c2ccnc(Nc3ccc(N4CCN(C)CC4)cc3)n2)c1	84.3	.	44.2*	-11.2	.	.
CC1CCCN(c2ncnc3c2cnn3-c2ccccc2)C1 (stereo not given)	25.2	-38.2	20.1	-19.1	.	24.5
CSc1nc(-c2ccccc2)c(C#N)c(=O)[nH]1	-1.1	-0.5	-3.0	0.5	-1.0	-19.1
Cc1ccc(NC(=O)Cn2nc(C)c3ccccc3c2=O)cc1F	-2.4	-57.3	44.1*	-1.0	.	2.0
C[C@H](CO)N1C[C@H](C)[C@@H](CN(C)C(=O)Nc2ccccc2F)Oc2cc(-c3ccc(C(=O)N(C)C)cc3)ccc2S1(=O)=O	.	-16.6[16.7 µM]	.	.	.	-1.4
CCc1ccc(-c2cc(C)no2)cc1S(=O)(=O)NCCN1CCC(C)CC1	8.0	7.9	-2.6	-3.3	3.2	6.9
COc1ccc2c(c1)C(=O)N1[C@H]3c4cc(OC)ccc4OC[C@@H]3[C@H](c3ccccc3)[C@]1(C)C(=O)N2	-1.2	27.3	-6.3	61.5*	.	-1.8
C[C@@H]1CCCCO[C@H](CN(C)S(=O)(=O)c2ccc(Cl)cc2)[C@@H](C)CN([C@H](C)CO)C(=O)c2cc(NS(=O)(=O)c3cccs3)ccc2O1	.	6.3[16.7 µM]	.	.	.	-8.0
CCOc1cccc(-c2nnc3sc(C4CCCCC4)nn23)c1	14.2	95.6*	12.4	-4.1	.	.
C[C@@]12C(=O)Nc3cc(Cl)ccc3C(=O)N1[C@H]1c3cc(Br)ccc3OC[C@@H]1[C@@H]2c1ccccc1	19.0	-5.3	-0.3	23.2	.	50.2
C[C@H](CO)N1C[C@H](C)[C@@H](CN(C)S(=O)(=O)c2cn(C)cn2)Oc2c(NC(=O)C3CCCCC3)cccc2C1=O	.	.	.	.	.	-5.0
CC(NC(=O)CCOc1ccccc1)c1ccccc1 (stereo not given)	1.8	.	74.1*	-0.1	-0.6	.
CCc1cc(-c2n[nH]c(CCC(=O)O)c2-c2nc3ccccc3n2C)c(O)cc1O	17.8	3.4	-1.7	3.4	-2.1	2.7
C[C@@H]1CCCCO[C@@H](CN(C)Cc2ccccc2)[C@H](C)CN([C@H](C)CO)C(=O)c2cc(NC(=O)Cc3ccccc3)ccc2O1	.	-15.6[16.7 µM]	.	.	.	3.1
O=C(Nc1cc(Cl)ccc1-n1cncn1)c1ccc([N+](=O)[O-])o1	-28.1	8.9	-3.4	13.9	2.8	63.0*
CC1=NN(C(N)=S)C(=O)C1N=Nc1cccc(C)c1 (stereo not given)	-53.3	-26.9	-10.1	2.5	0.9	-55.1
CCN1C[C@@H]2[C@@H]3C(=O)N(Cc4ccccc4)C(=O)[C@@H]3[C@](CC)(C1=O)N2C(=O)c1ccc(C(C)(C)C)cc1	-8.6	68.2*	-1.9	-0.3	.	5.1
